Source: PubChem BioAssay (NCATS)
Values joined by “and” are separate entries in the source; they are usually repeats but may differ in a detail not shown here. Identical values can stand only once. Results filed as inconclusive are left out. Where a call stands in place of a potency, no number is given. Some structures have more than one record in an assay (separate samples or runs), and their calls can disagree. Active and inactive are the calls of the source. Calls follow the shape of the dose curve; as a rule, active = well fitted curve in the direction sought with a large enough effect; inconclusive = small, poorly fitted or top-dose-only effect, or another doubt; inactive = no such curve, though single readings can be large; an effect the other way counts as inactive or inconclusive.

Tests used:
[1] = molecular target: Beta-2 adrenergic receptor (Homo sapiens) (UniProt P07550); test: qHTS validation assay of beta-arrestin-biased ligands of beta2-adrenergic receptor (AID 485366); conditions: cell-based beta-arrestin recruitment to ADRB2, qHTS; series mostly up to 46.1 µM
Beta-2 adrenergic receptor (Homo sapiens), sequence (P07550 whole entry, looked up): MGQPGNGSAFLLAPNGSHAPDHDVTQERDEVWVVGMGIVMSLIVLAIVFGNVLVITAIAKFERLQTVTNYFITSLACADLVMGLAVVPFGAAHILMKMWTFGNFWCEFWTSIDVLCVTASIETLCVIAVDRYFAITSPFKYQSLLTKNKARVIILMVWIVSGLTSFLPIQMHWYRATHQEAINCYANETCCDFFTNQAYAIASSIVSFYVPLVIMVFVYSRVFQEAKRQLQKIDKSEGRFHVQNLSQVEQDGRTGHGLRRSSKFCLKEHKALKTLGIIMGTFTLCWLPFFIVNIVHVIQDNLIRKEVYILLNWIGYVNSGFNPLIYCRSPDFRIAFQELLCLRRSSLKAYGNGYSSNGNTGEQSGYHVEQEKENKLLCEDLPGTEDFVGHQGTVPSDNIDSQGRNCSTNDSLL
Method in brief: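 Agonism was measured as beta-arrestin recruitment to recombinant beta2-AR, releasing tTA to drive luciferase. Cells were exposed for 18 hr at 37 degrees C to a series up to 46 microM. %Activity from corrected luminescence gave concentration-response curves.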

[2] = Quantitative high throughput screen for delayed death inhibitors of the malarial parasite plastid, 96 hour incubation (AID 488745); conditions: Plasmodium falciparum growth; series mostly up to 28.7 µM; also: nearly all actives have a fitted effect of over 70% in size; also: potency is read from the fitted curve at half-maximal effect
Method in brief: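 Decreased firefly luciferase luminescence indicates inhibited growth of reporter-integrated P. falciparum after two generations (96 h, 37 C, 5% CO2). Infected erythrocytes at 0.1% parasitemia, 2% hematocrit, in Albumax-supplemented RPMI 1640.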

[3] = Quantitative high throughput screen for delayed death inhibitors of the malarial parasite plastid, 48 hour incubation (AID 488752); conditions: Plasmodium falciparum growth; series mostly up to 28.7 µM; also: nearly all actives have a fitted effect of over 65% in size; also: potency is read from the fitted curve at half-maximal effect
Method in brief: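 One-generation (48 h) growth assay: a decrease in luciferase signal from an integrated reporter in P. falciparum-infected red cells (0.1% parasitemia, 2% hematocrit) after compound exposure at 37 C indicates parasite inhibition.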

[4] = molecular target: Thioredoxin reductase 1, cytoplasmic (Rattus norvegicus) (UniProt O89049); test: qHTS Assay for Substrates of Mammalian Selenoprotein Thioredoxin Reductase 1 (TrxR1) (AID 488772); conditions: purified TrxR1, NADPH consumption substrate assay; series mostly up to 57.1 µM;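 also: a drop in NADPH fluorescence below the no-compound background marks a TrxR1 substrate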
Thioredoxin reductase 1, cytoplasmic (Rattus norvegicus), sequence (O89049 whole entry, looked up): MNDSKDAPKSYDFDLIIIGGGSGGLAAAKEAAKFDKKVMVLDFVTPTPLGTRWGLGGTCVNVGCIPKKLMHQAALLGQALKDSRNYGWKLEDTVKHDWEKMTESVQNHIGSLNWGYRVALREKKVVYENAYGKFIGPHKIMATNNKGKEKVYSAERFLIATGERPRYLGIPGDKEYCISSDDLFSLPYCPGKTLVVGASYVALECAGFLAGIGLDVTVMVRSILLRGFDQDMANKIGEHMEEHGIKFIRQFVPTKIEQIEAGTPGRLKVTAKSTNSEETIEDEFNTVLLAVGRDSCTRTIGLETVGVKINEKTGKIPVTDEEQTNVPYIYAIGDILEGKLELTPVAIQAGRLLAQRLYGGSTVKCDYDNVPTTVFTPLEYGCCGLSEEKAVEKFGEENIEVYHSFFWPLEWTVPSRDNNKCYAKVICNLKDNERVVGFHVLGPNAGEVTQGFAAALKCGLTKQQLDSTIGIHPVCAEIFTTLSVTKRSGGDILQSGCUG
Method in brief: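 In this dual-purpose format, potential substrates are identified from the first fluorescence read after selenite addition, not from the 8-minute delta. Rat enzyme is preincubated with NADPH and then with compound at ~22 deg C.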

[5] = molecular target: Thioredoxin reductase 1, cytoplasmic (Rattus norvegicus) (UniProt O89049); test: qHTS Assay for Inhibitors of Mammalian Selenoprotein Thioredoxin Reductase 1 (TrxR1) (AID 488773); conditions: purified TrxR1 enzyme activity; Potency: inhibition; series mostly up to 57.1 µM; also: nearly all actives have a fitted effect of over 40% in size; also: potency is read from the fitted curve at half-maximal effect
Method in brief: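 Inhibition is scored from the loss of NADPH fluorescence between first and last reads of an 8-min kinetic run. Selenite (400 uM) was the substrate, added after 15 min compound preincubation at room temperature.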

[6] = molecular target: Flap endonuclease 1 (Homo sapiens) (UniProt P39748); test: qHTS Validation Assay for the Inhibitors of Human Flap endonuclease 1 (FEN1) (AID 488816); conditions: FEN1 nuclease activity, fluorogenic DNA substrate; series mostly up to 57.1 µM; also: potency is read from the fitted curve at half-maximal effect
Flap endonuclease 1 (Homo sapiens), sequence (P39748 whole entry, looked up): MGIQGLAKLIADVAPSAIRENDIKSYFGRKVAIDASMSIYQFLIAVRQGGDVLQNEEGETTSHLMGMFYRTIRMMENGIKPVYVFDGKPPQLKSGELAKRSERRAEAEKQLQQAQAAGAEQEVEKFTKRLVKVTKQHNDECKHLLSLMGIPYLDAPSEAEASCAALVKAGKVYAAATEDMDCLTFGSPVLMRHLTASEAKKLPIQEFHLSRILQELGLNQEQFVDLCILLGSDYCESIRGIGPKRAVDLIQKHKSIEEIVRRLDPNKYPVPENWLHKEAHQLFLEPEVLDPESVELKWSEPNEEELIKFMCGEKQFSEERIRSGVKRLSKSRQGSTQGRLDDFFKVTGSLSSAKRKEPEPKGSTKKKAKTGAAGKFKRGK
Method in brief: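 Steps: add FEN1 (10 nM reagent) or buffer only; pin compounds; hold 15 min at room temperature; start with substrate, 50 nM final; read at 0 and 15 min; correct, normalize and fit a four-parameter Hill curve.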

[7] = molecular target: M-phase phosphoprotein 8 (Homo sapiens) (UniProt Q99549); test: qHTS Validation Assay for Inhibitors for MPP8 Chromodomain Interactions with Methylated Histone Tails (AID 488949); conditions: AlphaScreen MPP8 binding to H3K9me3 peptide; series mostly up to 57.1 µM; also: nearly all actives have a fitted effect of over 55% in size; also: potency is read from the fitted curve at half-maximal effect
M-phase phosphoprotein 8 (Homo sapiens), sequence (Q99549 whole entry, looked up): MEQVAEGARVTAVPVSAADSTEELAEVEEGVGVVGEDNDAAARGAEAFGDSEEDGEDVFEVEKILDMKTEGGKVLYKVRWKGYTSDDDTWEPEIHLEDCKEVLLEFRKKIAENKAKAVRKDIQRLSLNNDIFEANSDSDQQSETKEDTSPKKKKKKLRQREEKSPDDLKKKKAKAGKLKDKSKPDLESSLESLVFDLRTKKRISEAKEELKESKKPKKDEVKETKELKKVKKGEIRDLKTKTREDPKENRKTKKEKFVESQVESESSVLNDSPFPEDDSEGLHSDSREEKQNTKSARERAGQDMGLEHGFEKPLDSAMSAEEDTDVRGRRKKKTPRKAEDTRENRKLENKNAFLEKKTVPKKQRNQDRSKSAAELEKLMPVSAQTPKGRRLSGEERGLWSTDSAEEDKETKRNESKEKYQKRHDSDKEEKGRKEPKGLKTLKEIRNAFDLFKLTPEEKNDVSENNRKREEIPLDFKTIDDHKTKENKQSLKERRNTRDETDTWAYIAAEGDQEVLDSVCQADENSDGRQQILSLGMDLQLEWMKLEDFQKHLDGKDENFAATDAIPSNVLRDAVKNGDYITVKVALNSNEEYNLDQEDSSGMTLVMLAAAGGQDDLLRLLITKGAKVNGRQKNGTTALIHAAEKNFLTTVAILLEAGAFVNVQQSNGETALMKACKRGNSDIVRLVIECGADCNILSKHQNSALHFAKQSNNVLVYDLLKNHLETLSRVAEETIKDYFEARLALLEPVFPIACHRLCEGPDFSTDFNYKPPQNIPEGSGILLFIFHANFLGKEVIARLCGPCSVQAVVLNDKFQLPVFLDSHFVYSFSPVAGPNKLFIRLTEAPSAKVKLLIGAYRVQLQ
Method in brief: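 Disruption of the preformed MPP8–trimethyl-H3K9 peptide complex (both 50 nM, 30 min, RT) is measured after 30 min compound exposure, using AlphaScreen proximity beads; aurintricarboxylic acid titration serves as plate control.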

[8] = molecular target: Chromobox protein homolog 1 (Homo sapiens) (UniProt P83916); test: qHTS Validation Assay for Inhibitors of HP1-beta Chromodomain Interactions with Methylated Histone Tails (AID 488953); conditions: HP1-beta chromodomain / methylated histone peptide binding assay; series mostly up to 114 µM; also: nearly all actives have a fitted effect of over 50% in size; also: potency is read from the fitted curve at half-maximal effect
Chromobox protein homolog 1 (Homo sapiens), sequence (P83916 whole entry, looked up): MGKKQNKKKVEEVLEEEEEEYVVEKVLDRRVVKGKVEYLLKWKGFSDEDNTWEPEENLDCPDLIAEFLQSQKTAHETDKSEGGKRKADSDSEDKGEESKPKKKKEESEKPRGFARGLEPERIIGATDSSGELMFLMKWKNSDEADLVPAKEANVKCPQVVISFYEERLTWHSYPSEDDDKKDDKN
Method in brief: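 AlphaScreen proximity signal from streptavidin donor and nickel chelate acceptor beads (final 10 ug/mL) after 30 min dark incubation. Compounds had 30 min at room temperature with preformed complex of 50 nM HP1-beta and 50 nM b-H3(1-18)K9me3 in PBS pH 7.4 with 0.01% Tween-20.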

[9] = molecular target: Methanococcus maripaludis chaperonin (MmCpn) (UniProt Q6LX38); test: High-Throughput Screening for Modulators of Cytosolic Chaperonin Activity: MmCpn Primary Screen (AID 488978); conditions: Purified MmCpn ATPase activity, ADP HTRF detection, 10 min; series mostly up to 76.9 µM;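 also: 50 nM MmCpn enzyme hydrolysing 30 µM ATP at 37 °C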
Methanococcus maripaludis chaperonin (MmCpn), sequence (Q6LX38 1-543): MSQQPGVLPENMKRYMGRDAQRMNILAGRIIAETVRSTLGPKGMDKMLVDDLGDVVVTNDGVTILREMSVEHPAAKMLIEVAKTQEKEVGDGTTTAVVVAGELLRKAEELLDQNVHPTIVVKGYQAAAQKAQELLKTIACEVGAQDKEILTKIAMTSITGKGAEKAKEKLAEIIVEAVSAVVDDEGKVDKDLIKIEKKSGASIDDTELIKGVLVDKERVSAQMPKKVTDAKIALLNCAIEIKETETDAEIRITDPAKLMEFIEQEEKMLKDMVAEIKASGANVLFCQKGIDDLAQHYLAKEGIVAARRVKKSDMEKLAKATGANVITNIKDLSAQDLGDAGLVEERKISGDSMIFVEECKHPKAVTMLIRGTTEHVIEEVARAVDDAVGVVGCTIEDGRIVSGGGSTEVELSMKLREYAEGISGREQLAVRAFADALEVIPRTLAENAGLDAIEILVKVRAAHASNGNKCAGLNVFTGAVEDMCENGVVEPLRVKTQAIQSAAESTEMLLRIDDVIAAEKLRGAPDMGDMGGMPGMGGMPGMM
Method in brief: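 Measures ATPase turnover of the M. maripaludis chaperonin (50 nM final) against 30 uM ATP over 10 min at 37C, with compound added 5 min beforehand at room temperature. ADP is quantified by HTRF immunodetection.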

SMILES | outcome [1] | Potency [2] | Potency [3] | outcome [4] | Potency [5] | Potency [6] | Potency [7] | Potency [8] | outcome [9]
O=C(O)C1=CCNCC1 | inactive | inactive | inactive | inactive | inactive | inactive | inactive | inactive | inactive
NCCCCN | inactive | inactive | inactive | inactive | inactive | inactive | inactive | inactive | inactive
CC(N)(Cc1ccc(O)c(O)c1)C(=O)O (stereo unspecified) | inactive | inactive | inactive | inactive | 2.99 µM (active) | 2.38 µM (active) | 79.4 µM (active) and 2.38 µM (active) | 5.32 µM (active) | inactive
Cn1cc(C(=O)OCC2CCN(CCNS(C)(=O)=O)CC2)c2ccccc21 | inactive | inactive | inactive | inactive | inactive | inactive | inactive | inactive | inactive
Cc1nc(N=Nc2ccc(S(=O)(=O)O)cc2S(=O)(=O)O)c(COP(=O)(O)O)c(C=O)c1O | inactive | inactive | inactive | inactive | inactive | inactive | inactive | inactive | inactive
CCCCCCCCCC[Si](C)(C)CCC(=O)NC(Cc1ccc(C)cc1)c1ccccc1 (stereo unspecified) | inactive | inactive | inactive | inactive | inactive | inactive | inactive | inactive | inactive
O=c1[nH]ccc2c(O)cccc12 | inactive | inactive | inactive | inactive | inactive | inactive | inactive | inactive | inactive
O=C(c1ccc2c(c1)OCCO2)N1CCCCC1 | inactive | inactive | inactive | inactive | inactive | inactive | inactive | inactive | inactive
Oc1cc(O)c2c(c1)O[C@H](c1ccc(O)c(O)c1)[C@@H](O)C2 | inactive | inactive | inactive | inactive | inactive | 4.74 µM (active) | inactive | inactive | inactive
N[C@@H](CCCC(=O)O)C(=O)O | inactive | inactive | inactive | inactive | inactive | inactive | inactive | inactive | inactive
COc1cc(CC(=O)O)ccc1O | inactive | inactive | inactive | inactive | inactive | inactive | inactive | 0.006 µM (active) | inactive
CCCCCCN(CCCCCC)C(=O)Cc1c(-c2ccc(F)cc2)[nH]c2ccccc12 | inactive | 3.7 µM (active) | 5.22 µM (active) | inactive | inactive | inactive | inactive | inactive | inactive
Cn1c(=O)c2[nH]c(-c3ccc(S(=O)(=O)O)cc3)nc2n(C)c1=O | inactive | inactive | inactive | inactive | inactive | inactive | inactive | inactive | inactive
COc1ccc2c(c1)c(CC(=O)O)c(C)n2C(=O)c1ccccc1 | inactive | inactive | inactive | inactive | inactive | inactive | inactive | inactive | inactive
NC1(C(=O)O)CC1 | inactive | inactive | inactive | inactive | inactive | inactive | inactive | inactive | inactive
OCC1NCC(O)C(O)C1O (stereo unspecified) | inactive | inactive | inactive | inactive | inactive | inactive | inactive | inactive | inactive
C[N+](C)(C)CC=O | inactive | inactive | inactive | inactive | inactive | inactive | inactive | inactive | inactive
NC1CCN(O)C1=O (stereo unspecified) | inactive | inactive | inactive | inactive | inactive | inactive | inactive | inactive | inactive
CC1CCN(CC[C@H]2CCCN2S(=O)(=O)c2cccc(O)c2)CC1 | inactive | inactive | inactive | inactive | inactive | inactive | inactive | inactive | inactive
Nc1ncnc2c1ncn2C1CCCO1 (stereo unspecified) | inactive | inactive | inactive | inactive | inactive | inactive | inactive | 0.006 µM (active) | inactive
COC(=O)[C@H](NC(=O)c1cc(-c2ccccc2)nc2ccccc12)c1ccccc1 | inactive | inactive | inactive | inactive | inactive | inactive | inactive | inactive | inactive
CC(C)C[C@H](NC(=O)C1OC1C(=O)O)C(=O)NCCCCN=C(N)N (stereo partly specified) | inactive | 2.33 µM (active) | 5.86 µM (active) | inactive | inactive | inactive | inactive | 0.006 µM (active) | inactive
CCN(CC)CCOC(=O)c1cc(Cl)c(N)cc1OC | inactive | inactive | inactive | inactive | inactive | inactive | inactive | inactive | inactive
CCCCCCCCCCCCCCC[C@H](O)[C@H](N)CO | inactive | inactive | inactive | inactive | inactive | inactive | inactive | 89.1 µM (active) | inactive
O=C(O)C1CCCNC1 (stereo unspecified) | inactive | inactive | inactive | inactive | inactive | inactive | inactive | inactive | inactive

SMILES | outcome [1] | Potency [2] | Potency [3] | outcome [4] | Potency [5] | Potency [6] | Potency [7] | Potency [8] | outcome [9]
C=CCN1CCc2c(cc(O)c(O)c2Br)[C@@H](c2ccccc2)C1 | inactive | inactive | 1.85 µM (active) | inactive | inactive | inactive | inactive | 44.7 µM (active) | inactive
O=c1ccn([C@@H]2O[C@H](COP(=O)(O)OP(=O)(O)O)[C@@H](O)[C@H]2O)c(=O)[nH]1 | inactive | inactive | inactive | inactive | inactive | inactive | inactive | inactive | inactive
COc1cc(C(O)C(=O)O)ccc1O (stereo unspecified) | inactive | inactive | inactive | inactive | inactive | inactive | inactive | inactive | inactive
CCCn1c(=O)c2c(ncn2C)n(CCC)c1=O | inactive | inactive | inactive | inactive | inactive | inactive | inactive | inactive | inactive
O=c1[nH]c2cc(Cl)ccc2c(O)c1-c1ccc(Oc2ccccc2)cc1 | inactive | inactive | inactive | inactive | inactive | inactive | inactive | inactive | inactive
C#CCn1c(=O)c2c(ncn2C)n(C)c1=O | inactive | inactive | inactive | inactive | inactive | inactive | inactive | inactive | inactive
CC(/C=C/c1cccc(Oc2ccc(F)cc2)c1)N(O)C(N)=O (stereo unspecified) | inactive | inactive | inactive | inactive | inactive | inactive | inactive | inactive | inactive
CC(C)(C)c1cc(/C=C(\C#N)C(N)=S)cc(C(C)(C)C)c1O | inactive | 9.28 µM (active) | 8.28 µM (active) | inactive | – | inactive | 11.2 µM (active) | 11.2 µM (active) | –
NCCC1CCCC(CCN)N1 (stereo unspecified) | inactive | inactive | inactive | inactive | inactive | – | inactive | inactive | inactive
C/C(=C\c1ccc(C(=O)O)cc1)c1ccc2c(c1)C(C)(C)CCC2(C)C | inactive | inactive | inactive | inactive | – | inactive | inactive | inactive | inactive
CCCCCCCCCCCCCCSCC(=O)O | inactive | inactive | inactive | inactive | inactive | inactive | 31.6 µM (active) and inactive | 50.1 µM (active) | inactive
COc1cc(C(O)CO)ccc1O (stereo unspecified) | inactive | inactive | inactive | inactive | – | inactive | inactive | inactive | inactive
O=C1C2C=CC=CC2=NC(=S)N1CCN1CCC(=C(c2ccc(F)cc2)c2ccc(F)cc2)CC1 (stereo unspecified) | inactive | inactive | inactive | inactive | – | inactive | 50.1 µM (active) and inactive | – | inactive
N[C@@H](Cc1c[nH]c2ccccc12)C(=O)O | inactive | inactive | inactive | inactive | – | inactive | inactive | inactive | inactive
CC(=O)N[C@@H](Cc1c[nH]c2ccccc12)C(=O)OCc1cc(C(F)(F)F)cc(C(F)(F)F)c1 | inactive | inactive | inactive | inactive | inactive | inactive | inactive | – | inactive
NCCCNCCCCNCCCN | inactive | inactive | inactive | inactive | – | inactive | inactive | inactive | inactive
Nc1ccc2c3c(cccc13)C(=O)NC2=O | inactive | inactive | inactive | inactive | inactive | – | inactive | inactive | –
O=C(O)/C=C/c1cnc[nH]1 | inactive | inactive | inactive | inactive | inactive | inactive | inactive | – | inactive
O=C(O)C1=CCCN(CCON=C(c2ccccc2)c2ccccc2)C1 | inactive | inactive | inactive | inactive | inactive | inactive | inactive | – | inactive
N#Cc1cc2nc(O)c(O)nc2cc1[N+](=O)[O-] | inactive | inactive | inactive | inactive | inactive | inactive | inactive | inactive | inactive
NC1(C(=O)O)CCc2cc(C(=O)O)ccc21 (stereo unspecified) | inactive | inactive | inactive | inactive | – | inactive | inactive | inactive | inactive
O=c1onc2cnc3ccccc3n12 | inactive | inactive | inactive | inactive | inactive | inactive | inactive | – | inactive
c1ccc2nc(C3=NCCN3)ccc2c1 | inactive | inactive | inactive | inactive | inactive | – | inactive | inactive | inactive
Cc1cccc(C(=O)NCN2CCN(c3ccccc3C#N)CC2)c1 | inactive | inactive | inactive | inactive | – | inactive | inactive | inactive | inactive
NC(C(=O)N[C@@H]1C(=O)N2C(C(=O)O)=C(Cl)CS[C@H]12)c1ccccc1 (stereo partly specified) | inactive | inactive | inactive | inactive | inactive | inactive | inactive | – | inactive
